According to PubChem BioAssay AID1159580 (chemical genetic matrix, 2015):
In all, about 5,500 compounds went through this assay and about 2,000 (36%) were called active. Roughly 18% stayed inconclusive and do not appear here. Rule as the data show it: active = normalized growth mostly below about 0.91 (no sharp cut-off); inconclusive = no clear call, values can overlap the other calls; inactive = mostly above about 0.92. The list shows a part of the results.

Test: chemical genetic growth profiling, strain panel (AID 1159580);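 also: tested at 20 µM; growth read once vehicle control cultures reached saturation at 30 °C; 1 = growth at the plate median or of vehicle wells; lower values mean less growth of the strain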
Settings: growth OD

Measured: normalized growth

c1ccc2c(c1)[nH]c1cnccc12
inactive: S. cerevisiae deletion strains, locus YJR066W, strain TOR1, hits give low values 0.956 | S. cerevisiae deletion strains, locus YKL009W, strain mrt4, hits give low values 1.01 | S. cerevisiae deletion strains, locus YKL068W, hits give low values 0.975 | S. cerevisiae deletion strains, locus YKL085W, strain MDH1 (second series), hits give low values 0.98 | S. cerevisiae deletion strains, locus YKL085W, strain MDH1, hits give low values 0.98 | S. cerevisiae deletion strains, locus YKL160W, strain elf1, hits give low values 1.01 | S. cerevisiae deletion strains, locus YKL190W, strain CNB1, hits give low values 0.993 | S. cerevisiae deletion strains, locus YKR001C, strain vps1, hits give low values 0.962 | S. cerevisiae deletion strains, locus YKR026C, strain gcn3, hits give low values 0.986 | S. cerevisiae deletion strains, locus YKR091W, strain srl3, hits give low values 1 | S. cerevisiae deletion strains, locus YLL001W, strain dnm1, hits give low values 1 | S. cerevisiae deletion strains, locus YLL026W, hits give low values 0.996 | S. cerevisiae deletion strains, locus YLL041C, strain sdh2, hits give low values 1 | S. cerevisiae deletion strains, locus YLR027C, strain aat2, hits give low values 1.01 | S. cerevisiae deletion strains, locus YLR039C, strain RIC1, hits give low values 0.893 | S. cerevisiae deletion strains, locus YLR058C, strain SHM2, hits give low values 1.01 | S. cerevisiae deletion strains, locus YLR102C, strain apc9, hits give low values 0.972 | S. cerevisiae deletion strains, locus YLR113W, strain HOG1, hits give low values 1.03 | S. cerevisiae deletion strains, locus YLR221C, strain rsa3, hits give low values 1 | S. cerevisiae deletion strains, locus YLR258W, strain gsy2, hits give low values 0.998 | S. cerevisiae deletion strains, locus YLR262C, strain YPT6 (second series), hits give low values 0.948 | S. cerevisiae deletion strains, locus YLR262C, strain YPT6, hits give low values 0.947 | S. cerevisiae deletion strains, locus YLR268W, strain sec22, hits give low values 0.952 | S. cerevisiae deletion strains, locus YLR320W, strain mms22, hits give low values 0.994 | S. cerevisiae deletion strains, locus YLR330W, strain CHS5, hits give low values 0.976 | S. cerevisiae deletion strains, locus YLR342W, strain FKS1 (second series), hits give low values 1.02 | S. cerevisiae deletion strains, locus YLR342W, strain FKS1, hits give low values 1 | S. cerevisiae deletion strains, locus YLR357W, strain rsc2, hits give low values 0.99 | S. cerevisiae deletion strains, locus YLR370C, strain arc18, hits give low values 1 | S. cerevisiae deletion strains, locus YLR371W, strain rom2, hits give low values 0.983 | S. cerevisiae deletion strains, locus YLR384C, strain iki3, hits give low values 0.992 | S. cerevisiae deletion strains, locus YLR418C, strain cdc73, hits give low values 1.02 | S. cerevisiae deletion strains, locus YML016C, strain PPZ1, hits give low values 0.991 | S. cerevisiae deletion strains, locus YML032C, strain rad52, hits give low values 1.02 | S. cerevisiae deletion strains, locus YML120C, strain ndi1, hits give low values 1 | S. cerevisiae deletion strains, locus YML124C, strain tub3, hits give low values 0.987 | S. cerevisiae deletion strains, locus YMR058W, strain fet3, hits give low values 0.996 | S. cerevisiae deletion strains, locus YMR078C, strain ctf18, hits give low values 0.956 | S. cerevisiae deletion strains, locus YMR125W, strain sto1, hits give low values 0.996 | S. cerevisiae deletion strains, locus YMR129W, hits give low values 1.01 | S. cerevisiae deletion strains, locus YMR205C, strain PFK2, hits give low values 0.977 | S. cerevisiae deletion strains, locus YMR223W, strain ubp8, hits give low values 1 | S. cerevisiae deletion strains, locus YMR231W, strain pep5, hits give low values 0.994 | S. cerevisiae deletion strains, locus YMR263W, strain SAP30, hits give low values 0.982 | S. cerevisiae deletion strains, locus YMR307W, strain GAS1, hits give low values 1.23 | S. cerevisiae deletion strains, locus YNL067W, strain RPL9B, hits give low values 0.986 | S. cerevisiae deletion strains, locus YNL071W, strain lat1, hits give low values 1.01 | S. cerevisiae deletion strains, locus YNL153C, strain GIM3, hits give low values 0.971 | S. cerevisiae deletion strains, locus YNL183C, strain NPR1, hits give low values 0.965 | S. cerevisiae deletion strains, locus YNL209W, strain ssb2, hits give low values 1.01 | S. cerevisiae deletion strains, locus YNL233W, strain BNI4, hits give low values 0.984 | S. cerevisiae deletion strains, locus YNL248C, strain rpa49, hits give low values 1.01 | S. cerevisiae deletion strains, locus YNL250W, strain rad50, hits give low values 0.941 | S. cerevisiae deletion strains, locus YNL271C, strain bni1, hits give low values 0.985 | S. cerevisiae deletion strains, locus YNL298W, strain CLA4, hits give low values 0.984 | S. cerevisiae deletion strains, locus YNL307C, strain MCK1, hits give low values 0.976 | S. cerevisiae deletion strains, locus YNL322C, strain KRE1 (second series), hits give low values 1 | S. cerevisiae deletion strains, locus YNR049C, strain mso1, hits give low values 1.01 | S. cerevisiae deletion strains, locus YNR052C, strain pop2, hits give low values 0.997 | S. cerevisiae deletion strains, locus YOL012C, strain htz1 0.866 | S. cerevisiae deletion strains, locus YOL147C, strain pex11, hits give low values 0.988 | S. cerevisiae deletion strains, locus YOR001W, strain rrp6, hits give low values 0.996 | S. cerevisiae deletion strains, locus YOR061W, strain CKA2, hits give low values 1.01 | S. cerevisiae deletion strains, locus YOR069W, strain VPS5, hits give low values 0.998 | S. cerevisiae deletion strains, locus YOR070C, strain gyp1, hits give low values 1.01 | S. cerevisiae deletion strains, locus YOR080W, strain dia2, hits give low values 0.986 | S. cerevisiae deletion strains, locus YOR083W, strain WHI5, hits give low values 1 | S. cerevisiae deletion strains, locus YOR106W, strain vam3, hits give low values 1 | S. cerevisiae deletion strains, locus YOR136W, strain idh2, hits give low values 0.974 | S. cerevisiae deletion strains, locus YOR144C, strain elg1, hits give low values 0.99 | S. cerevisiae deletion strains, locus YOR184W, strain ser1, hits give low values 0.995 | S. cerevisiae deletion strains, locus YOR231W, strain MKK1, hits give low values 1.03 | S. cerevisiae deletion strains, locus YOR265W, strain rbl2, hits give low values 0.994 | S. cerevisiae deletion strains, locus YOR270C, strain vph1, hits give low values 1 | S. cerevisiae deletion strains, locus YOR290C, strain snf2, hits give low values 1.03 | S. cerevisiae deletion strains, locus YOR316C, strain cot1, hits give low values 0.988 | S. cerevisiae deletion strains, locus YPL051W, strain arl3, hits give low values 1 | S. cerevisiae deletion strains, locus YPL055C, strain LGE1, hits give low values 0.991 | S. cerevisiae deletion strains, locus YPL078C, strain atp4, hits give low values 1 | S. cerevisiae deletion strains, locus YPL106C, strain sse1, hits give low values 0.983 | S. cerevisiae deletion strains, locus YPL240C, strain hsp82, hits give low values 1.02 | S. cerevisiae deletion strains, locus YPL241C, strain CIN2, hits give low values 1.01 | S. cerevisiae deletion strains, locus YPL256C, strain CLN2, hits give low values 1.02 | S. cerevisiae deletion strains, locus YPR119W, strain clb2, hits give low values 0.979 | S. cerevisiae deletion strains, locus YPR141C, strain kar3, hits give low values 0.984 | S. cerevisiae deletion strains, locus YPR163C, strain tif3, hits give low values 0.985 | S. cerevisiae deletion strains, locus YPR167C, strain met16, hits give low values 0.986 | S. cerevisiae deletion strains, strain wtn01, hits give low values 0.95 | S. cerevisiae strains, strain wild type, hits give low values 0.999
